Data published in PubChem BioAssay (EPA / NIEHS).
Records with an inconclusive call do not appear. The source holds several records for some structures; these can differ, active in one and inactive in another. Calls of active or inactive are those of the source. How the source made its calls: active means hit-call score of the fitted dose curve at least 0.9, where 1 is the maximum; inconclusive means response in the unintended direction; inactive means score below 0.9.

Columns and labels:
[1] = molecular target: Cellular tumor antigen p53 (Homo sapiens) (UniProt P04637); assay: TOX21_p53_BLA_p5_ratio: Tox21 HCT-116 p53 Agonism Beta-lactamase Assay, Ratio, Phase 5 (AID 2283599)
Procedure, shortened: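 HCT-116 cells carrying a p53-inducible beta-lactamase reporter were seeded at 4000 cells/well and dosed after 5 h with compound in DMSO (217-fold dilution). After 16 h at 37C, CCF4-AM substrate was added for 2 h, and the 460/530 nm emission ratio was scored as gain-of-signal versus DMSO.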

[2] = TOX21_p53_BLA_p5_viability: Viability Assessment in the Tox21 HCT-116 p53 Agonism Beta-lactamase Assay, Phase 5 (AID 2283600)
Procedure, shortened: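 HCT-116 p53 beta-lactamase reporter cells, 4000/well, were exposed to compound (pin transfer, 217-fold dilution) for 16 hours at 37C. Cellular ATP was read by CellTiter-Glo luminescence after 30 min at room temperature.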

[3] = Tanguay_ZF_120hpf_MORT_legacy: (Legacy) Oregon State University Tanguay Lab 120 Hour Post-fertilization zebrafish Assay for Mortality (AID 2283633);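 on AC50: fitted as increase in binary mortality versus DMSO negative control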
Procedure, shortened: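 Dechorionated Tropical 5D wild-type zebrafish embryos, one per well from 6 hpf, static exposure in 0.64% DMSO at 28C until 120 hpf. Mortality scored as binary by brightfield microscopy at 24 and 120 hpf.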

[4] = Tanguay_ZF_120hpf_YSE_legacy: (Legacy) Oregon State University Tanguay Lab 120 Hour Post-fertilization zebrafish Assay for Yolk Sac Edema (AID 2283634);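 on AC50: actives raise the incidence of yolk sac edema above the DMSO baseline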
Procedure, shortened: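 Dechorionated Tropical 5D wild-type zebrafish embryos were exposed statically, one per well, from 6 to 120 hpf at 28C in 0.64% DMSO. Yolk sac edema was scored present/absent by brightfield at 120 hpf, and dead embryos were excluded.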

[5] = Tanguay_ZF_120hpf_AXIS_legacy: (Legacy) Oregon State University Tanguay Lab 120 Hour Post-fertilization zebrafish Assay for Body Axis Malformation (AID 2283635);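 on AC50: potency for an increased fraction of larvae scored with body axis malformation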
Procedure, shortened: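 Dechorionated wild-type Tropical 5D zebrafish embryos, one per well, statically exposed from 6 hpf to 120 hpf at 28C in 0.64% DMSO final. Body axis malformation scored present/absent by brightfield microscopy at 120 hpf; dead embryos excluded.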

[6] = Tanguay_ZF_120hpf_EYE_legacy: (Legacy) Oregon State University Tanguay Lab 120 Hour Post-fertilization zebrafish Assay for Eye Malformation (AID 2283636);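 further: binary presence or absence of eye malformation scored by brightfield in 120 hpf larvae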
Procedure, shortened: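 Dechorionated wild-type Tropical 5D zebrafish embryos were exposed statically from 6 hpf, one per well, to 120 hpf at 28C in sealed, foil-covered plates with 0.64% DMSO. Eye malformation was scored present/absent by brightfield microscopy against DMSO controls.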

[7] = Tanguay_ZF_120hpf_SNOU_legacy: (Legacy) Oregon State University Tanguay Lab 120 Hour Post-fertilization zebrafish Assay for Snout Malformation (AID 2283637)
Procedure, shortened: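 Tropical 5D wild-type zebrafish embryos, dechorionated with pronase at 4 hpf, were exposed singly from 6 hpf to 120 hpf statically at 28C in 0.64% DMSO. Snout malformation was scored present/absent by brightfield microscopy, fitted against DMSO.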

[8] = Tanguay_ZF_120hpf_JAW_legacy: (Legacy) Oregon State University Tanguay Lab 120 Hour Post-fertilization zebrafish Assay for Jaw Malformation (AID 2283638);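 on AC50: active means more embryos with jaw malformation than DMSO controls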
Procedure, shortened: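 Dechorionated Tropical 5D wild-type zebrafish embryos, one per well, exposed statically from 6 hpf to 120 hpf at 28C in 0.64% DMSO. Jaw malformation was scored by brightfield microscopy as present or absent. It was not scored in dead embryos.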

[9] = Tanguay_ZF_120hpf_OTIC_legacy: (Legacy) Oregon State University Tanguay Lab 120 Hour Post-fertilization zebrafish Assay for Otic Vesicle Malformation (AID 2283639)
Procedure, shortened: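 Tropical 5D wild-type zebrafish embryos were exposed statically in sealed, foil-covered plates at 28C until 120 hpf, with 0.64% (vol/vol) DMSO final. Otic vesicle malformation was scored present/absent by brightfield microscopy, with DMSO as baseline.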

[10] = molecular target: Cellular tumor antigen p53 (Homo sapiens) (UniProt P04637); assay: TOX21_p53_BLA_p4_ratio: Tox21 HCT-116 p53 Agonism Beta-lactamase Assay, Ratio, Phase 4 (AID 2283601)
Procedure, shortened: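 HCT116 cells carrying an inducible beta-lactamase reporter were plated at 4000 cells/well, rested 5 h, then exposed to compounds in DMSO (217-fold dilution) for 16 h at 37C. CCF4-AM substrate was loaded 2 h at room temperature; 460/530 nm emission ratio scored gain-of-signal versus DMSO.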

Measured: AC50

Cellular tumor antigen p53 (Homo sapiens), sequence (P04637 whole entry, looked up): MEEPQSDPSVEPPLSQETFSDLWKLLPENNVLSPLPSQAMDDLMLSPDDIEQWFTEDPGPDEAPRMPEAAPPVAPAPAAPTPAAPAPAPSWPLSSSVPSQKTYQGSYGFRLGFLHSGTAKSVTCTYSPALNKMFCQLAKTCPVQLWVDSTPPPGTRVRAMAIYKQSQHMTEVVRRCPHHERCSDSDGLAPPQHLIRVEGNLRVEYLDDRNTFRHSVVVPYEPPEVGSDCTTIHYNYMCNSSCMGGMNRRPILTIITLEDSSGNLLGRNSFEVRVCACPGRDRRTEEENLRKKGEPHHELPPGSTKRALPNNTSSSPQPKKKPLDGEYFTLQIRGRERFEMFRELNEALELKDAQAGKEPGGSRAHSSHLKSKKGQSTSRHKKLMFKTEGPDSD

CCOc1ccc2c(c1)C(C)=CC(C)(C)N2
inactive: [1] | [2] | [3] | [4] | [5] | [6] | [9]
active: [1] 67.7 µM | [7] 19.4 µM | [8] 15.9 µM

Nc1nc(N)c2nc(CNc3ccc(C(=O)N[C@@H](CCC(=O)O)C(=O)O)cc3)cnc2n1
active: [1] 0.158 µM
inactive: [1] | [3] | [4] | [6] | [7] | [9]

COc1cc(-c2nc(NC(=O)c3cc4cc(C)cc(C)c4n3CC(=O)O)sc2CCC2CCCCC2)c(OC)cc1Cl
active: [1] 9.04 µM | [2] 3.51 µM
not listed: [10]
inactive: all other assays above

Nc1ccc2c(c1)C(=O)c1ccccc1C2=O
not listed: [8]
inactive: all other assays above

COc1ccc(S(=O)(=O)N2C(=O)[C@@](c3ccccc3OC)(N3C[C@H](O)C[C@H]3C(=O)N(C)C)c3cc(Cl)ccc32)c(OC)c1
active: [1] 75 µM | [2] 77.4 µM
not listed: [9] | [10]
inactive: all other assays above

O=C(O)Cc1ccccc1Nc1c(Cl)cccc1Cl
inactive: [1] | [10] | [4] | [5] | [6] | [7] | [8] | [9]
active: [1] 86.4 µM | [10] 71.7 µM | [3] 30.6 µM

O=C(O)CCCCC(=O)O
not listed: [5] | [8] | [10]
inactive: all other assays above

COC(=O)c1ccc(O)cc1
not listed: [2] | [8] | [9]
inactive: all other assays above

CN[C@H]1CC[C@@H](c2ccc(Cl)c(Cl)c2)c2ccc(S(N)(=O)=O)cc21
active: [1] 82.5 µM | [10] 86.1 µM
inactive: [3] | [4] | [5] | [7] | [9]

CCNc1cccc(C)c1
not listed: [2]
inactive: all other assays above

C[Si]1(C)O[Si](C)(C)O[Si](C)(C)O[Si](C)(C)O1
not listed: [2]
inactive: all other assays above

Cc1cccc(C)c1O
inactive: [1] | [3] | [4] | [5] | [6] | [7]

Cc1ccc2ncccc2c1
not listed: [2] | [8]
inactive: all other assays above

CCCCc1ccc2c(n1)[C@@H](c1ccc(OC)cc1C[C@H](C)C(=O)O)[C@H](C(=O)O)[C@H]2c1ccc2c(c1)OCO2
inactive: [1] | [3] | [4] | [5] | [6] | [7]

CN1CCCC1=O
not listed: [2] | [7] | [8]
inactive: all other assays above

COCCOCCOC
inactive: [1] | [3] | [4] | [5] | [6] | [7]

Cc1ccc(N(C)C)cc1
not listed: [2] | [8] | [9]
inactive: all other assays above

OC[C@@H](O)[C@@H](O)[C@H](O)[C@H](O)CO
not listed: [2]
inactive: all other assays above

Nc1ccc(S(=O)(=O)c2ccc(N)cc2)cc1
not listed: [2] | [4]
inactive: all other assays above

COc1cc(C=O)ccc1O
active: [4] 43.3 µM | [5] 49.2 µM | [6] 60.5 µM | [7] 36.6 µM | [8] 35.3 µM | [9] 59.2 µM
inactive: [1] | [10] | [3]

O=c1c(O)c(-c2ccc(O)c(O)c2)oc2cc(O)cc(O)c12
active: [1] 44.4 µM [middle of 4 runs] | [10] 22.8 µM [middle of 4 runs]
inactive: [3] | [4] | [5] | [7] | [9]
